Laboratory results from PubChem BioAssay (NCATS).
Records with an inconclusive call do not appear. A call without a number means that no potency is given here. The source made the active and inactive calls. Calls come from the whole dose curve; as a rule, active = well fitted inhibition curve with a large enough effect; inconclusive = small, poorly fitted or top-dose-only effect; inactive = flat fitted curve, though single readings scatter.

biological target: Calcium and integrin-binding protein 1 (Homo sapiens) (UniProt Q99828); test: Primary qHTS for Identification of Calcium Integrin Binding Protein 1 (CIB1) Competitor (AID 1508620); details: CIB1-GST / FITC-alphaIIb peptide fluorescence polarization; series mostly up to 57.7 µM; note: top concentration of the series differs between compounds
Method in brief: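 Fluorescence polarization competition: GST-tagged CIB1 (1 uM final) preincubated with compound 15 min at room temperature, then FITC-labelled alphaIIb peptide (100 nM final) added. After 15 min at room temperature, polarization read at Ex 480/Em 540.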

Chain of Calcium and integrin-binding protein 1 (Homo sapiens) (Q99828 whole entry, looked up): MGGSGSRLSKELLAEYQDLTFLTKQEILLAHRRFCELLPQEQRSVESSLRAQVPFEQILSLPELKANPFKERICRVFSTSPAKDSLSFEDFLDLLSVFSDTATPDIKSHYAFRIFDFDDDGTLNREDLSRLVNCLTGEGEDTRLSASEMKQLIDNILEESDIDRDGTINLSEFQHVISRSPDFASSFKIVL

Compound	Potency
C[C@@H]1O[C@@H](O[C@H]2[C@H](O[C@H]3CC[C@@]4(C)C(CC[C@]5(C)C4CC=C4[C@@H]6CC(C)(C)CC[C@]6(C(=O)O)CC[C@]45C)[C@]3(C)CO)OC[C@H](O)[C@@H]2O)[C@H](O)[C@H](O[C@@H]2OC[C@@H](O)[C@H](O)[C@H]2O)[C@H]1O (stereo not given in full)	inactive
C[C@]1(O)CC[C@@H]2C(C(=O)O)=CO[C@@H](O[C@@H]3O[C@H](COC(=O)c4ccc(O)cc4)[C@@H](O)[C@H](O)[C@H]3O)[C@@H]21	inactive
COc1c(C)c2c(c(O)c1C/C=C(\C)CC/C=C(\C)CCC(=O)O)C(=O)OC2	inactive
C=C1CCC2(OC1)OC1CC3C4CC=C5CC(O)CC(O[C@@H]6OC[C@@H](O)[C@H](O)[C@H]6O)C5(C)C4CCC3(C)C1(O)C2C (stereo not given in full)	inactive
CCOc1nc2cccc(C(=O)O)c2n1Cc1ccc(-c2ccccc2-c2noc(=O)[nH]2)cc1	inactive
O=C(/C=C/c1ccc(O)c(O)c1)OCc1ccccc1O[C@@H]1O[C@H](CO)[C@@H](O)[C@H](O)[C@H]1O	inactive
C[C@@H]1O[C@@H](O[C@H]2[C@H](O[C@H]3CO[C@@H](O[C@H]4CC[C@@]5(C)C(CC[C@]6(C)C5CC[C@]57OC[C@@]8(CC[C@](C)(CO)CC85)[C@H](O)C[C@]76C)C4(C)C)[C@H](O[C@@H]4O[C@H](CO)[C@@H](O)[C@H](O)[C@H]4O)[C@H]3O)O[C@H](CO)[C@@H](O)[C@@H]2O)[C@H](O)[C@H](O)[C@H]1O (stereo not given in full)	inactive
COc1ccc([C@H]2Cc3cccc(O)c3C(=O)O2)cc1	inactive
COC(=O)c1ccc(O[C@@H]2O[C@H](CO)[C@@H](O)[C@H](O)[C@H]2O)c(OC)c1	inactive
CC1=C2C=C(CO)C(CO)CCC2(C)CCC1=O (stereo not given)	inactive
